# Data taken from PubChem BioAssay (NCI).
# This is part of a sample that, as a whole, favours compounds with a hit. Of some 79,000 tested, about 15% had one in any assay. A number with no mark means an inactive call. Calls of active or inactive are those of the source. Cut-off read from the data, not from the text of the source: active = growth inhibition above about 70%; inactive = the rest.
# Assays:
# [1] = NCI Yeast Anticancer Drug Screen. Data for the rad52 strain (AID 147);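 note: 0% = growth of vehicle-treated control cultures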; settings: S. cerevisiae rad52 mutant growth inhibition, active compounds read high
# Method in brief: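 Genetically altered yeast (DNA damage repair defect) treated with compound; inhibition calculated relative to vehicle.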
# [2] = NCI Yeast Anticancer Drug Screen. Data for the wt1 strain (AID 149);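 note: 0% = growth of vehicle-treated wt1 cultures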; settings: S. cerevisiae wt1 strain (SPY 50644) growth inhibition, active compounds read high
# Method in brief: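 Compounds are added to wt1 yeast cultures. Growth is then measured. Inhibition is expressed relative to vehicle-treated controls.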
# [3] = NCI Yeast Anticancer Drug Screen. Data for the rad50EPP+ strain (AID 151);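 note: 0% = growth of vehicle-treated control cultures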; settings: S. cerevisiae rad50 mutant strain, active compounds read high
# Method in brief: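 Strain rad50EPP+; compound exposure; % growth inhibition vs vehicle.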
# [4] = NCI Yeast Anticancer Drug Screen. Data for the mgt1 strain (AID 153); settings: S. cerevisiae mgt1 mutant growth inhibition, active compounds read high
# Method in brief: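 Read-out: yeast growth inhibition vs vehicle control. Strain mgt1, drawn from a panel altered in DNA damage repair or cell cycle control.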
# [5] = NCI Yeast Anticancer Drug Screen. Data for the rad50 strain (AID 155);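 note: 0% = growth of vehicle-only cultures of the same strain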; settings: S. cerevisiae rad50 strain growth inhibition, active compounds read high
# Method in brief: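 Inhibition values express reduced yeast growth in compound-treated cultures relative to vehicle-treated controls.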
# [6] = NCI Yeast Anticancer Drug Screen. Data for the mec2-1 strain (AID 157); settings: S. cerevisiae mec2-1 strain, active compounds read high
# Method in brief: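 Cells of the genetically defined mec2-1 yeast strain are incubated with test compound. Inhibition of growth is calculated against vehicle-treated controls.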
# [7] = NCI Yeast Anticancer Drug Screen. Data for the rad14 strain (AID 159);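 note: 0% = growth of vehicle-treated control cultures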; settings: S. cerevisiae rad14 strain growth inhibition, active compounds read high
# Method in brief: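 A mutant yeast strain defective in DNA damage repair is treated with compound; inhibition of its growth is scored against untreated, vehicle-exposed cultures.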
# [8] = NCI Yeast Anticancer Drug Screen. Data for the sgs1 mgt1 strain (AID 161);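 note: 0% = growth of cultures given vehicle only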; settings: S. cerevisiae sgs1 mgt1 strain, active compounds read high
# Method in brief: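 Test agents were incubated with a DNA-repair-mutant yeast strain. Growth was then read and compared against vehicle-treated controls.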
# [9] = NCI Yeast Anticancer Drug Screen. Data for the CLN2oe strain (AID 163);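 note: 0% = growth of vehicle-only control cultures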; settings: S. cerevisiae CLN2oe strain, active compounds read high
# Method in brief: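 Strain altered in cell-cycle control, incubated with compound; growth compared to solvent-treated controls.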
# [10] = NCI Yeast Anticancer Drug Screen. Data for the cln2 rad14 strain (AID 165);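 note: 0% = growth equal to vehicle treated cultures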; settings: S. cerevisiae cln2 rad14 strain, active compounds read high
# Method in brief: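 The screen exposed genetically defined yeast (cln2 rad14) to test compounds and scored growth inhibition relative to vehicle-treated controls.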
# [11] = NCI Yeast Anticancer Drug Screen. Data for the bub3 strain (AID 167); settings: S. cerevisiae bub3 mutant strain, active compounds read high
# Method in brief: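 Steps: expose the mutant yeast strain to compound; grow alongside vehicle-treated cultures; measure growth; express inhibition against the vehicle cultures.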
# [12] = NCI Yeast Anticancer Drug Screen. Data for the wt2 strain (AID 169);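 note: 0% = growth of vehicle-treated yeast cultures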; settings: S. cerevisiae wt2 strain growth inhibition, active compounds read high
# Method in brief: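 Steps: yeast strain treated with compound; growth recorded; inhibition calculated relative to cultures given vehicle alone.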
# [13] = NCI Yeast Anticancer Drug Screen. Data for the mlh1 strain (AID 171);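 note: 0% = growth of vehicle-treated control cultures of the same strain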; settings: S. cerevisiae mlh1 strain growth inhibition, active compounds read high
# Method in brief: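 Yeast screen: mutant strain plus compound, growth scored against vehicle control wells.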
# [14] = NCI Yeast Anticancer Drug Screen. Data for the sgs1 strain (AID 173);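 note: 0% = growth of vehicle-only control cultures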; settings: S. cerevisiae sgs1 mutant, active compounds read high
# Method in brief: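 Inhibition of yeast growth served as the measure. The mutant strain was treated with each compound, and growth was normalised to cultures receiving vehicle alone.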
# [15] = NCI Yeast Anticancer Drug Screen. Data for the mlh1 rad18 strain (AID 175); settings: S. cerevisiae mlh1 rad18 strain growth inhibition, active compounds read high
# Method in brief: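 Compound-treated yeast growth, normalised to vehicle controls. Strain bears defined DNA repair mutations.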
# [16] = NCI Yeast Anticancer Drug Screen. Data for the rad18 strain (AID 177); settings: S. cerevisiae rad18 mutant growth inhibition, active compounds read high
# Method in brief: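 Inhibition values reflect reduced yeast growth compared with vehicle-treated controls, using a strain engineered with a DNA damage repair defect.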
# [17] = at 5.0 µM (retest, dose inferred, filed as 0.5)
# [18] = at 50.0 µM (retest, dose inferred, filed as 5.0)
smiles,measurement,setting,value
CCOC(=O)/C(=C\c1ccc(C#N)cc1)C(C)=O,growth inhibition,[1]; at 1.2 µM,-40%
same,growth inhibition,[1]; at 3.7 µM,-32%
same,growth inhibition,[1]; at 11.0 µM,-4%
same,growth inhibition,[1]; at 33.0 µM,86% (active)
same,growth inhibition,[1]; at 100.0 µM,99% (active)
same,growth inhibition,[2]; at 1.2 µM,-15%
same,growth inhibition,[2]; at 3.7 µM,6%
same,growth inhibition,[2]; at 11.0 µM,9%
same,growth inhibition,[2]; at 33.0 µM,84% (active)
same,growth inhibition,[2]; at 100.0 µM,98% (active)
same,growth inhibition,[3]; at 1.2 µM,-8%
same,growth inhibition,[3]; at 3.7 µM,24%
same,growth inhibition,[3]; at 11.0 µM,40%
same,growth inhibition,[3]; at 33.0 µM,84% (active)
same,growth inhibition,[3]; at 100.0 µM,98% (active)
same,growth inhibition,[4]; at 1.2 µM,-23%
same,growth inhibition,[4]; at 3.7 µM,-4%
same,growth inhibition,[4]; at 11.0 µM,38%
same,growth inhibition,[4]; at 33.0 µM,95% (active)
same,growth inhibition,[4]; at 100.0 µM,99% (active)
same,growth inhibition,[5]; at 1.2 µM,-9%
same,growth inhibition,[5]; at 3.7 µM,7%
same,growth inhibition,[5]; [17],36%
same,growth inhibition,[5]; at 11.0 µM,31%
same,growth inhibition,[5]; at 33.0 µM,91% (active)
same,growth inhibition,[5]; [18],94% (active)
same,growth inhibition,[5]; at 50.0 µM,88.8% (active)
same,growth inhibition,[5]; at 100.0 µM,99% (active)
same,growth inhibition,[6]; at 1.2 µM,-36%
same,growth inhibition,[6]; at 3.7 µM,-27%
same,growth inhibition,[6]; [17],-11%
same,growth inhibition,[6]; at 11.0 µM,13%
same,growth inhibition,[6]; at 33.0 µM,92% (active)
same,growth inhibition,[6]; [18],98% (active)
same,growth inhibition,[6]; at 50.0 µM,81.3% (active)
same,growth inhibition,[6]; at 100.0 µM,98% (active)
same,growth inhibition,[7]; at 1.2 µM,-4%
same,growth inhibition,[7]; at 3.7 µM,1%
same,growth inhibition,[7]; at 11.0 µM,15%
same,growth inhibition,[7]; at 33.0 µM,95% (active)
same,growth inhibition,[7]; at 100.0 µM,99% (active)
same,growth inhibition,[8]; [17],25%
same,growth inhibition,[8]; [18],94% (active)
same,growth inhibition,[8]; at 50.0 µM,92% (active)
same,growth inhibition,[9]; at 1.2 µM,-20%
same,growth inhibition,[9]; at 3.7 µM,-27%
same,growth inhibition,[9]; at 11.0 µM,3%
same,growth inhibition,[9]; at 33.0 µM,87% (active)
same,growth inhibition,[9]; at 100.0 µM,99% (active)
same,growth inhibition,[10]; [17],13%
same,growth inhibition,[10]; [18],94% (active)
same,growth inhibition,[10]; at 50.0 µM,38.2%
same,growth inhibition,[11]; at 1.2 µM,1%
same,growth inhibition,[11]; at 3.7 µM,3%
same,growth inhibition,[11]; [17],29%
same,growth inhibition,[11]; at 11.0 µM,58%
same,growth inhibition,[11]; at 33.0 µM,98% (active)
same,growth inhibition,[11]; [18],99% (active)
same,growth inhibition,[11]; at 50.0 µM,81.2% (active)
same,growth inhibition,[11]; at 100.0 µM,99% (active)
same,growth inhibition,[12]; at 1.2 µM,-37%
same,growth inhibition,[12]; at 3.7 µM,-18%
same,growth inhibition,[12]; at 11.0 µM,18%
same,growth inhibition,[12]; at 33.0 µM,93% (active)
same,growth inhibition,[12]; at 100.0 µM,99% (active)
same,growth inhibition,[13]; at 1.2 µM,0%
same,growth inhibition,[13]; at 3.7 µM,26%
same,growth inhibition,[13]; at 11.0 µM,69%
same,growth inhibition,[13]; at 33.0 µM,98% (active)
same,growth inhibition,[13]; at 100.0 µM,98% (active)
same,growth inhibition,[14]; at 1.2 µM,-18%
same,growth inhibition,[14]; at 3.7 µM,-6%
same,growth inhibition,[14]; at 11.0 µM,25%
same,growth inhibition,[14]; at 33.0 µM,93% (active)
same,growth inhibition,[14]; at 100.0 µM,98% (active)
same,growth inhibition,[15]; [17],-9%
same,growth inhibition,[15]; [18],97% (active)
same,growth inhibition,[15]; at 50.0 µM,90% (active)
same,growth inhibition,[16]; at 1.2 µM,-30%
same,growth inhibition,[16]; at 3.7 µM,7%
same,growth inhibition,[16]; at 11.0 µM,23%
same,growth inhibition,[16]; at 33.0 µM,88% (active)
same,growth inhibition,[16]; at 100.0 µM,98% (active)
